# From the supplement of paper PMC10849652
# About 7,900 targets were measured; listed, in parts, are those with a hit and a random draw of the rest. About 0.6% of all pairs of compound and target were hits.
# Compound: Cc1ccc(NC(=O)c2ccc(CN3CC[C@H](N(C)C)C3)c(C(F)(F)F)c2)cc1Nc1nccc(-c2cncnc2)n1 [bafetinib]
# Assay: log2 fold change, soluble protein after heating vs DMSO (PISA); higher = thermal stabilisation; K562 cells, 10 uM, 30 min; active = over 0.2 and 3.5 SD of the protein, either way, in both replicates (recomputed)
# Summary of the method: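 K562 cells at 2×10^6 cells/mL were treated with 10 μM compound for 30 min. Aliquots were heated for 3 min across 48°C-58°C, pooled, and extracted in PBS with 0.5% NP-40 at 4°C; soluble protein was the supernatant after 21,000xg for 90 min. Soluble protein was quantified by TMTpro 16plex LC-MS/MS with channel sums equalised, and reported as log2 fold change in thermal stability against DMSO controls, with values from duplicates.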
# UniProt O75909, sequence (O75909 whole entry, looked up): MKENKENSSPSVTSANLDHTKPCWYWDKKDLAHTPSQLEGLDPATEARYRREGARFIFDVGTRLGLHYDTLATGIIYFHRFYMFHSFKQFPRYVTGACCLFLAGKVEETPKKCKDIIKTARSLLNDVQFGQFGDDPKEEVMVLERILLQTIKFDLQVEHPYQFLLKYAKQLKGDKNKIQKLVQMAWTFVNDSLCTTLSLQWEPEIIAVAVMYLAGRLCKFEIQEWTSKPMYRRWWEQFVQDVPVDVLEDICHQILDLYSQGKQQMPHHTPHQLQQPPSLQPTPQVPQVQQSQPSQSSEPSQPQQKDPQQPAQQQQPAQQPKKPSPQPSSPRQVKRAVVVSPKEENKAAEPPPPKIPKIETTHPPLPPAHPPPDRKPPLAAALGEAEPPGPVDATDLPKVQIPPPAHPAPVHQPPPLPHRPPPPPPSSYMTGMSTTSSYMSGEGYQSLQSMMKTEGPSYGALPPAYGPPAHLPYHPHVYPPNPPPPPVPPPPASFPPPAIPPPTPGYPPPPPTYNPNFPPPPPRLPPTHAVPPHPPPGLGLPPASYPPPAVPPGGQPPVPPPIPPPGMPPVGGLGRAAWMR
# UniProt P83916, sequence (P83916 whole entry, looked up): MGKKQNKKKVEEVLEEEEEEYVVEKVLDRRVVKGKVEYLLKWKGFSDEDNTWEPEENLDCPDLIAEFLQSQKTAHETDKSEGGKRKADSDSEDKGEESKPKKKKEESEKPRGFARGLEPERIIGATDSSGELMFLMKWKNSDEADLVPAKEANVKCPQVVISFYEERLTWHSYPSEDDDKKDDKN
# UniProt P21964, sequence (P21964 whole entry, looked up): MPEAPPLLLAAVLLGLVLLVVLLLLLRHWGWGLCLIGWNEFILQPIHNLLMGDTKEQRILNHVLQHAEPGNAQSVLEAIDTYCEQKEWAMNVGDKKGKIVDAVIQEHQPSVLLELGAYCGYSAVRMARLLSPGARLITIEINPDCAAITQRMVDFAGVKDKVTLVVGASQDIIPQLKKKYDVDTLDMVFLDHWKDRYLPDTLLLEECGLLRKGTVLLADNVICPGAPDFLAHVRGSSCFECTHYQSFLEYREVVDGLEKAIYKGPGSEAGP
# UniProt O75153, sequence (O75153 whole entry, looked up): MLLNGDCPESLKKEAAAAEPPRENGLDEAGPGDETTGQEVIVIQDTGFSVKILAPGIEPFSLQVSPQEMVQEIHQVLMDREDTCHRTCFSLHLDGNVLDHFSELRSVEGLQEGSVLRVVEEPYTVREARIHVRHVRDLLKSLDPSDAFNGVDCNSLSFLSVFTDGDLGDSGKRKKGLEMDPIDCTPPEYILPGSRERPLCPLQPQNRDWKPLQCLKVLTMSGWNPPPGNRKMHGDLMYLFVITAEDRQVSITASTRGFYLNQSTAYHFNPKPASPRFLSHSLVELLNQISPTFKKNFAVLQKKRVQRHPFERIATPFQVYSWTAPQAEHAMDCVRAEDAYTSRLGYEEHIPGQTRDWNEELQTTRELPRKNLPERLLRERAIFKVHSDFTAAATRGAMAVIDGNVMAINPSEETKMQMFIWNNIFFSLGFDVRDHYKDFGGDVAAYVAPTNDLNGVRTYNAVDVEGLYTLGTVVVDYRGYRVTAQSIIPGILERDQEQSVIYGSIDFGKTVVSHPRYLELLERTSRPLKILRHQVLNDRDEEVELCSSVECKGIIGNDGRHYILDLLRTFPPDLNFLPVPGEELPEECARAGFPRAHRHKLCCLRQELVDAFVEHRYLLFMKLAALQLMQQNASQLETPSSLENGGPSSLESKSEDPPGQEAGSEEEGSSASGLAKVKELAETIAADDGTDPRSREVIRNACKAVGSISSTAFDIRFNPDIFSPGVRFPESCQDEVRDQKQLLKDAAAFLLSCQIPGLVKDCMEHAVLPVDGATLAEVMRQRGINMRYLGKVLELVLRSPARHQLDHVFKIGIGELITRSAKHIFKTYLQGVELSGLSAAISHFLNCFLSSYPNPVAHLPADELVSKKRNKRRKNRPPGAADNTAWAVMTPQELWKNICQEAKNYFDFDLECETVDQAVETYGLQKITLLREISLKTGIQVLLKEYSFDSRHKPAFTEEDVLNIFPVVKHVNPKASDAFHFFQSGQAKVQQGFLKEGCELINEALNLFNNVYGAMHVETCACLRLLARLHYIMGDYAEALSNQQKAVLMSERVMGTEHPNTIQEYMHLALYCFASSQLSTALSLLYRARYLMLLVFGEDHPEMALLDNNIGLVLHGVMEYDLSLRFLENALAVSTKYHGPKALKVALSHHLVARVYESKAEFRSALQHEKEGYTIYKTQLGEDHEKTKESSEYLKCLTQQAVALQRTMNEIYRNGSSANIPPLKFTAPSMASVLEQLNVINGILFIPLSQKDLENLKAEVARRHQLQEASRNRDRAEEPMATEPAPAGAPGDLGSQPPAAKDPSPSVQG
# UniProt Q96G23, sequence (Q96G23 whole entry, looked up): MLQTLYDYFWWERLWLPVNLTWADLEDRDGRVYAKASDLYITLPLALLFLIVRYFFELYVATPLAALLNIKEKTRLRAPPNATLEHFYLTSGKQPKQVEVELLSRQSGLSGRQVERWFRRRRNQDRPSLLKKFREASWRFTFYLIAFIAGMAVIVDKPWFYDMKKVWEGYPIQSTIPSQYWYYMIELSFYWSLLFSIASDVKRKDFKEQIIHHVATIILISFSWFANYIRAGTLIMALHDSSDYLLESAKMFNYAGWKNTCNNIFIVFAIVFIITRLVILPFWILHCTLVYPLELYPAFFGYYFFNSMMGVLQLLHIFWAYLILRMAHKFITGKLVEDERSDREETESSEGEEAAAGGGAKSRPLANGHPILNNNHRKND
# UniProt Q8IUI8, sequence (Q8IUI8 whole entry, looked up): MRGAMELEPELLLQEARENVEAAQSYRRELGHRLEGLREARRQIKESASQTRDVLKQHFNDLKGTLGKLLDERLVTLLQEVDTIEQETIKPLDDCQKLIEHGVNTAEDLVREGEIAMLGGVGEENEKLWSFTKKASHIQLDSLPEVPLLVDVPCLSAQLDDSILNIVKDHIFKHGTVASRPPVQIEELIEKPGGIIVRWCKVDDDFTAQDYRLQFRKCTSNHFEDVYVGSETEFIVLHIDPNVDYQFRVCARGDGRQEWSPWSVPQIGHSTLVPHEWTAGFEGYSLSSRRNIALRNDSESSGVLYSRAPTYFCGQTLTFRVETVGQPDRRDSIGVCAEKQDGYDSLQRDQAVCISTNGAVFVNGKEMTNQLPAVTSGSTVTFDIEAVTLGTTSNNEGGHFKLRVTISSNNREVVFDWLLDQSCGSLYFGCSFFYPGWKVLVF
# UniProt P48729, sequence (P48729 whole entry, looked up): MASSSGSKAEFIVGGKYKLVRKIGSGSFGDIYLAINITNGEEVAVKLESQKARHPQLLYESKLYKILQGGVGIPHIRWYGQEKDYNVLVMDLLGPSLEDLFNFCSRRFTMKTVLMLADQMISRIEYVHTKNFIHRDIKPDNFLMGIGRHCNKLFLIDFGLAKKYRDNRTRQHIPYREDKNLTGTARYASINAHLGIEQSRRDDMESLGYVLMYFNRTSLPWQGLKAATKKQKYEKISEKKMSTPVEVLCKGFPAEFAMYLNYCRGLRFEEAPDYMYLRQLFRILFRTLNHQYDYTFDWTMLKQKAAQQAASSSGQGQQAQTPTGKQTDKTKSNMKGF
# UniProt Q13137, sequence (Q13137 whole entry, looked up): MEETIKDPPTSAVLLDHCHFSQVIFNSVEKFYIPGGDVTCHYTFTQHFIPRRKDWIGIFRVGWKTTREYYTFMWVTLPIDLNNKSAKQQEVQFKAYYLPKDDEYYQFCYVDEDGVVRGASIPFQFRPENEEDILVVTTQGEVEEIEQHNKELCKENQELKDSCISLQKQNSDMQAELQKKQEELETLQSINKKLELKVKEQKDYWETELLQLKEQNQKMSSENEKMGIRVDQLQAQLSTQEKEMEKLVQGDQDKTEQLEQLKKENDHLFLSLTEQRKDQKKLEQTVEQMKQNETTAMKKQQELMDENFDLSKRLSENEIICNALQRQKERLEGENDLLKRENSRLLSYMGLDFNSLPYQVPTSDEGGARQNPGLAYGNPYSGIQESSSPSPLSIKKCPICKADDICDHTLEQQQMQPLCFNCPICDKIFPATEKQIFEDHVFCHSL
# UniProt Q8IWV2, sequence (Q8IWV2 whole entry, looked up): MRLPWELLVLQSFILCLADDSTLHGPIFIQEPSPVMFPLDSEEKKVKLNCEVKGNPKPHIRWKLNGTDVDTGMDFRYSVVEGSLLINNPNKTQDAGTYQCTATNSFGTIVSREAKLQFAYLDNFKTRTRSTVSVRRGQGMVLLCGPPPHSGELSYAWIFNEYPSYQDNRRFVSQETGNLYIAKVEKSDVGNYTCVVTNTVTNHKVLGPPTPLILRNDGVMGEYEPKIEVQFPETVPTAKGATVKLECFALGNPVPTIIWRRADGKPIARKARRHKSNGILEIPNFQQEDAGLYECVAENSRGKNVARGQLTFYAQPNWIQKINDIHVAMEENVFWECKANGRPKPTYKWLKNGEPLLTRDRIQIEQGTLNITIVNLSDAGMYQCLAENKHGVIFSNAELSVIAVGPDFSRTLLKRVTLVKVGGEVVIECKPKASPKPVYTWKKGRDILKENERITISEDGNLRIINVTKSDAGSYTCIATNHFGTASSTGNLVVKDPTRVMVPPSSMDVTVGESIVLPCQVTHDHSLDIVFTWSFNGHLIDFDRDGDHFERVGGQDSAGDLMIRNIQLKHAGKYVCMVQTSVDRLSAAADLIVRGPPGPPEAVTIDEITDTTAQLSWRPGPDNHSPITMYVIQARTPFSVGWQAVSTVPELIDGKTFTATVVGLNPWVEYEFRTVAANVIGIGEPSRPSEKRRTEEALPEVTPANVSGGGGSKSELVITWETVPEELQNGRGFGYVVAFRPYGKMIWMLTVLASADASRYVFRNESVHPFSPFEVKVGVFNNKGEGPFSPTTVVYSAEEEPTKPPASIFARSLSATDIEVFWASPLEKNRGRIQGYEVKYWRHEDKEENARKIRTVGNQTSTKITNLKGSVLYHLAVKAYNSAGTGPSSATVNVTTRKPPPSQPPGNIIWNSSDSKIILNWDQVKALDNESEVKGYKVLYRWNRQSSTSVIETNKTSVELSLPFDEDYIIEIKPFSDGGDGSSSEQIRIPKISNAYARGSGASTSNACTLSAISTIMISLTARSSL
row,Target,log2 fold change
1,CNDP2 (UniProt Q96KP4),-0.03 (inactive)
2,CSNK1A1 (UniProt P48729),-0.044 (inactive)
3,CNTN4 (UniProt Q8IWV2),-0.109 (inactive)
4,CRLF3 (UniProt Q8IUI8),-0.032 (inactive)
5,CDC123 (UniProt O75794),0.015 (inactive)
6,CPT1A (UniProt P50416),0.171 (inactive)
7,CERS2 (UniProt Q96G23),-0.177 (inactive)
8,COQ7 (UniProt Q99807),-0.168 (inactive)
9,CELF2 isoform 3 (UniProt O95319),0.014 (inactive)
10,COPS8 (UniProt Q99627),-0.021 (inactive)
11,CBX1 (UniProt P83916),-0.037 (inactive)
12,CDK5RAP3 isoform 4 (UniProt Q96JB5),0.039 (inactive)
13,CD53 (UniProt P19397),0.091 (inactive)
14,CCNK isoform 4 (UniProt O75909),0.106 (inactive)
15,COPS4 (UniProt Q9BT78),0.003 (inactive)
16,COASY isoform 2 (UniProt Q13057),-0.009 (inactive)
17,CDKN2AIP (UniProt Q9NXV6),0.034 (inactive)
18,CDK6 (UniProt Q00534),-0.017 (inactive)
19,CHCHD1 (UniProt Q96BP2),-0.084 (inactive)
20,CLUH (UniProt O75153),0.007 (inactive)
21,CALCOCO2 isoform 4 (UniProt Q13137),-0.647 (active)
22,COMT (UniProt P21964),0.011 (inactive)
